test system: not listed separately; experiment: RPMI8226 myeloma cell viability, profiling panel, resazurin fluorescence, basal, 24 h, PK04 Diversity Set (AID 1180); settings: higher = more signal;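 further: RPMI8826 multiple myeloma cell line at 5000 cells per well; test concentration not given here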

| SMILES | z-score |
| --- | --- |
| COC(=O)[C@@]1(Cc2ccc(F)cc2)[C@H]2c3cc(C(=O)N4CCCC4)n(Cc4ccccc4)c3C[C@H]2CN1C(=O)c1ccccc1 | -0.922 |
| CCC[C@@H]1C[C@@]1(CCC)[C@@H](NC(=O)c1ccco1)c1ccc(Cl)cc1 | -1.67 |
| C[C@@]1([C@@H](NC(=O)c2cccs2)c2ccc(-c3ccccc3)cc2)C[C@H]1C1CCCCC1 | 0.689 |
| O=C1O[C@H](c2ccccc2)[C@H](c2ccccc2)N2[C@H]1[C@@H](C(=O)N1CCN(c3ncccn3)CC1)[C@]1(C(=O)Nc3ccc(C#CCCO)cc31)[C@H]2c1ccccc1OCCO | -1.36 |
| C=C(COC)C(=O)CC[C@H](OC(=O)c1ccccc1-c1ccccc1C(=O)O)c1ccc(CO)o1 | -0.178 |
| COCC(=C=CC[C@@H](O)c1ccccc1OCCO)C[C@@H](O)c1ccccn1 | -0.348 |
| COC(=O)C(CC#Cc1ccc2c(c1)[C@]1(C(=O)N2)[C@H](c2ccc(OCCO)cc2)N2[C@H](c3ccccc3)[C@H](c3ccccc3)OC(=O)[C@H]2[C@@H]1C(=O)O)C(=O)OC | 0.749 |
| COCCCNC(=O)[C@]1(Cc2ccccc2CN=[N+]=[N-])N=C(c2ccc(OCCCO)cc2)O[C@@H]1c1ccccc1CN=[N+]=[N-] | -2.03 |
| C=C(C(=O)CC[C@H](OC(=O)c1cccnc1)c1ccc(OCCO)cc1)C(C)C | -2.53 |
| CC(C)CNC(=O)[C@@]1(C)c2ccccc2C(=O)N(Cc2ccccc2)[C@H]1c1ccc(CO)cc1 | -0.551 |
| CC(C)(C)OC(=O)CC[C@]1(C(=O)O)COC(c2ccc(OCCCO)cc2)=N1 | -0.0624 |
| COc1ccc([Si](C)(C)[C@@H]2[C@@H](CC(=O)N(CCO)Cc3ccccc3)O[C@]3(C(=O)N(Cc4ccc(N5CCOC5=O)cc4)c4ccccc43)[C@H]2C)cc1 | -2.31 |
| CCCCC=C[C@@H](NC(=O)CCc1ccccc1)c1ccccc1 | -3.6 |
| C=C(/C(=C/C[C@@H](OC(=O)c1ccncc1)c1ccccc1OCCO)c1cnc2ccccc2c1)C(C)C | -0.365 |
| C=C(CCCC)/C(=C/C[C@@H](OC(=O)c1ccncc1)c1ccccc1OCCO)c1cc(C(=O)OC)ccc1OC | -0.94 |
| CC(C)N1C(=O)c2ccccc2[C@](C)(C(=O)O)[C@@H]1c1ccc(CO)cc1 | 0.125 |
| COC(=O)[C@@]1(Cc2ccc(OC)cc2)[C@H]2c3cc(C(=O)N(C)C)n(Cc4cc(C)n(C)n4)c3C[C@H]2CN1C(=O)c1ccccc1 | -0.936 |

target: E3 ubiquitin-protein ligase XIAP (Homo sapiens) (UniProt P98170); experiment: XIAP binders, primary screen, biophysical, small-molecule microarray, fluorescence 635 nm (AID 1181); settings: small-molecule microarray binding, higher = more signal;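 further: score merges 667 nm emission and signal to noise over triplicate slides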
Sequence (P98170 whole entry, looked up): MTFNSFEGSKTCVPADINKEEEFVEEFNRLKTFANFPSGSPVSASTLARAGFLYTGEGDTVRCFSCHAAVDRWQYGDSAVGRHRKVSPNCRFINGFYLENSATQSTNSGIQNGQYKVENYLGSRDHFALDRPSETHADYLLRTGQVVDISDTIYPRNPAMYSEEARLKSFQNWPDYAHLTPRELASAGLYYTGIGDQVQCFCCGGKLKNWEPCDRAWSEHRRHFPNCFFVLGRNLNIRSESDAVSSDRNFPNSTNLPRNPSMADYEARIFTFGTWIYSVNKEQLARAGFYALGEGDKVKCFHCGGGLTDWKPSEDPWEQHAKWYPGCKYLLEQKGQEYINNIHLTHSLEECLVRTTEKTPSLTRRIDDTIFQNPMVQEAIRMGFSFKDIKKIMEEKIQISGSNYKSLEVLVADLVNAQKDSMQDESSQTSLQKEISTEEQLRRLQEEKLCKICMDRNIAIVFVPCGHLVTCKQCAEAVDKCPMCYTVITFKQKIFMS

| SMILES | composite z-score |
| --- | --- |
| CN(C)C(=O)[C@@]1(CCS(=O)(=O)c2ccccc2)N=C(c2ccc(OCCCO)cc2)O[C@H]1c1ccccc1CN=[N+]=[N-] | -0.0381 |
| Cc1ccc(S[C@]2(C(=O)NCc3ccccc3)CC(=O)N(C3Cc4ccccc4C3)[C@@H]2c2ccc(CO)cc2I)cc1 | -0.315 |
| C=C(C)[C@@H]1CC=C(C(O)C2C=CC3C(=O)N(C4CCCCC4)C(=O)C3N2Nc2ccc(OC)cc2)CC1 (stereo partly drawn) | 0.356 |
| CC(C)(C)N1CC=CC23O[C@@H]4C=CCCOC(=O)C4[C@H]2C(=O)N(CCCO)[C@@H]3C1=O (stereo partly drawn) | -0.263 |
| CN(C)C(=O)[C@]1(Cc2ccccc2N=[N+]=[N-])N=C(c2ccc(OCCCO)cc2)O[C@@H]1c1ccccc1CN=[N+]=[N-] | 0.152 |
| COC(=O)[C@@]1(Cc2ccc(OC)cc2)[C@H]2c3cc(C(=O)N4CCCC4)n(Cc4ccc(C)o4)c3C[C@H]2CN1C(=O)c1ccccc1 | 0.402 |
| [N-]=[N+]=NCc1ccccc1C[C@]1(C(=O)NCCN2CCOCC2)N=C(c2ccc(OCCCO)cc2)O[C@H]1c1ccccc1 | 0.131 |
| CCCCCCC#C[Si](O[C@H](c1ccccc1)c1cn(Cc2cccc(Cl)c2)nn1)(C(C)C)C(C)C | -0.0447 |
| COCCOC(=O)N1C(=O)[C@@]2(c3cc(C#CC4(O)CCCCCC4)ccc31)[C@H](C(=O)N1CCN(c3ncccn3)CC1)[C@H]1C(=O)O[C@H](c3ccccc3)[C@H](c3ccccc3)N1[C@@H]2c1ccc(O)cc1 | -0.177 |
| COc1ccc(C(=O)Nc2ccc3c(c2)[C@]2(O[C@@H](CCO)[C@H]([Si](C)(C)c4ccc(OC)cc4)[C@H]2C)C(=O)N3Cc2ccccc2)cc1 | -0.165 |
| COc1ccc([Si](C)(C)[C@@H]2[C@@H](CCO)O[C@]3(C(=O)N(Cc4ccccc4)c4ccc(N5CCCCC5=O)cc43)[C@H]2C)cc1 | -0.0826 |
| C#CCNS(=O)(=O)N(C)C | -0.05 |
| COCCCNC(=O)[C@]1(CCS(=O)(=O)c2ccccc2)N=C(c2ccc(OCCCO)cc2)O[C@@H]1c1ccccc1 | 0.209 |
| CC(=O)NCCCC[C@@H]1NC(=O)[C@@H]2C[C@H](C(=O)NCCCC[N+](C)(C)C)[C@H](c3cccc(OCCO)c3)N2C1=O | 0.142 |
| CCCC[C@@H](O)C1=C(COc2ccccc2)Cn2c(=O)n(-c3ccccc3)c(=O)n2[C@H]1CO | 0.106 |
| C=CCOC(=O)[C@H]1[C@@H]2C(=O)O[C@@H](c3ccccc3)[C@@H](c3ccccc3)N2[C@@H](c2ccc(OCCOC(=O)[C@H]3C[C@H]4C(=O)N[C@@H](CCCCN(C)C)C(=O)N4[C@H]3c3ccc(O)cc3)cc2)[C@]12C(=O)Nc1ccccc12 | 0.0425 |
| C=CCNC(=O)[C@H]1[C@@H]2C(=O)O[C@@H](c3ccccc3)[C@@H](c3ccccc3)N2[C@@H](c2ccc(OCCO)cc2)[C@]12C(=O)N(C(=O)OCCOC)c1ccc(C#CC3=CCCCC3)cc12 | -0.0727 |
| COC(=O)[C@@]1(Cc2ccccc2)[C@H]2c3cc(C(=O)N4CCCC4)n(Cc4ccc(OC(F)(F)F)cc4)c3C[C@H]2CN1C(=O)c1ccccc1 | 0.131 |

| SMILES | composite z-score |
| --- | --- |
| COc1ccc([Si](C)(C)[C@H]2[C@H](CCn3cc(CCO)nn3)O[C@@]3(C(=O)N(Cc4cccc(N5C(=O)c6cccc7cccc5c67)c4)c4ccccc43)[C@@H]2C)cc1 | 0.235 |
| COC(=O)[C@@]1(Cc2ccc(F)cc2)[C@H]2c3cc(C(=O)N4CCCC4)n(Cc4ccccc4)c3C[C@H]2CN1C(=O)c1ccccc1 | -0.146 |
| CCC[C@@H]1C[C@@]1(CCC)[C@@H](NC(=O)c1ccco1)c1ccc(Cl)cc1 | -0.683 |
| C[C@@]1([C@@H](NC(=O)c2cccs2)c2ccc(-c3ccccc3)cc2)C[C@H]1C1CCCCC1 | 0.246 |
| O=C1O[C@H](c2ccccc2)[C@H](c2ccccc2)N2[C@H]1[C@@H](C(=O)N1CCN(c3ncccn3)CC1)[C@]1(C(=O)Nc3ccc(C#CCCO)cc31)[C@H]2c1ccccc1OCCO | -0.16 |
| C=C(COC)C(=O)CC[C@H](OC(=O)c1ccccc1-c1ccccc1C(=O)O)c1ccc(CO)o1 | 0.0402 |
| COCC(=C=CC[C@@H](O)c1ccccc1OCCO)C[C@@H](O)c1ccccn1 | -0.0541 |
| COC(=O)C(CC#Cc1ccc2c(c1)[C@]1(C(=O)N2)[C@H](c2ccc(OCCO)cc2)N2[C@H](c3ccccc3)[C@H](c3ccccc3)OC(=O)[C@H]2[C@@H]1C(=O)O)C(=O)OC | -0.194 |
| COCCCNC(=O)[C@]1(Cc2ccccc2CN=[N+]=[N-])N=C(c2ccc(OCCCO)cc2)O[C@@H]1c1ccccc1CN=[N+]=[N-] | 0.0427 |
| C=C(C(=O)CC[C@H](OC(=O)c1cccnc1)c1ccc(OCCO)cc1)C(C)C | 0.158 |
| CC(C)CNC(=O)[C@@]1(C)c2ccccc2C(=O)N(Cc2ccccc2)[C@H]1c1ccc(CO)cc1 | -0.395 |
| CC(C)(C)OC(=O)CC[C@]1(C(=O)O)COC(c2ccc(OCCCO)cc2)=N1 | -0.118 |
| COc1ccc([Si](C)(C)[C@@H]2[C@@H](CC(=O)N(CCO)Cc3ccccc3)O[C@]3(C(=O)N(Cc4ccc(N5CCOC5=O)cc4)c4ccccc43)[C@H]2C)cc1 | -0.0333 |
| CCCCC=C[C@@H](NC(=O)CCc1ccccc1)c1ccccc1 | -0.154 |
| C=C(/C(=C/C[C@@H](OC(=O)c1ccncc1)c1ccccc1OCCO)c1cnc2ccccc2c1)C(C)C | 0.326 |
| C=C(CCCC)/C(=C/C[C@@H](OC(=O)c1ccncc1)c1ccccc1OCCO)c1cc(C(=O)OC)ccc1OC | 0.057 |
| CC(C)N1C(=O)c2ccccc2[C@](C)(C(=O)O)[C@@H]1c1ccc(CO)cc1 | 0.0767 |
| COC(=O)[C@@]1(Cc2ccc(OC)cc2)[C@H]2c3cc(C(=O)N(C)C)n(Cc4cc(C)n(C)n4)c3C[C@H]2CN1C(=O)c1ccccc1 | 0.0018 |

Reference: PubChem BioAssay
